Reference: a collection of fitness landscapes (doi:10.1126/science.1257360)
The full ranking holds about 140,000 sequences; the median of “enrichment ratio after two sorts for PhoP signalling” is about 0, and the highest 2% start at about 11. Many of the other results were omitted from the sample, so the highest values are more common in it than they were.

B1: PhoQ; a variant is named by its letters at X, in order, P23837 (parent)
chain: MKKLLRLFFPLSLRVRFLLATAAVVLVLSLAYGMVALIGYSVSFDKTTFRLLRGESNLFYTLAKWENNKLHVELPENIDKQSPTMTLIYDENGQLLWAQRDVPWLMKMIQPDWLKSNGFHEIEADVNDTSLLLSGDHSIQQQLQEVREDDDDAEMTHSVAVNVYPATSRMPKLTIVVVDTIPVELKSSYMVWSWFIYVLSANLLLVIPLLWVAAWWSLRPIEALAKEVRELEEHNRELLNPATTRELTSLVRNLNRLLKSERERYDKYRTTLTDLTHSLKTPLXXLQXXLRSLRSEKMSVSDAEPVMLEQISRISQQIGYYLHRASMRGGTLLSRELHPVAPLLDNLTSALNKVYQRKGVNISLDISPEISFVGEQNDFVEVMGNVLDNACKYCLEFVEISARQTDEHLYIVVEDDGPGIPLSKREVIFDRGQRVDTLRPGQGVGLAVAREITEQYEGKIVAGESMLGGARMEVIFGRQHSAPKDE

Variants of: B1
Assay: enrichment ratio after two sorts for PhoP signalling (ratio (wild type AVST 3.29)); higher = more functional
Conditions: with PhoP (E. coli)

Row | Variant | enrichment ratio
1 | ILAT | 0.361
2 | HVDN | ≤ 0.25
3 | TLEY | ≤ 0.25
4 | KMTV | ≤ 0.25
5 | FPHD | ≤ 0.25
6 | WHGQ | ≤ 0.25
7 | MCMM | 11.9
8 | KSMM | ≤ 0.25
9 | SKMG | 3.1
10 | SKMM | 24.1
11 | QGMM | 31.6
12 | MDMM | ≤ 0.25
13 | QTMM | ≤ 0.25
14 | FCMM | 8.52
15 | FFMM | ≤ 0.25
16 | TSMM | 21.5
17 | NSMM | 1.7
18 | QLQK | ≤ 0.25
19 | TKIP | ≤ 0.25
20 | ELAY | ≤ 0.25
21 | NETK | ≤ 0.25
22 | MVNN | ≤ 0.25
23 | RGIV | ≤ 0.25
24 | SFSE | ≤ 0.25
25 | ETYT | ≤ 0.25
26 | MTEV | ≤ 0.25

Row | Variant | enrichment ratio
27 | VHMG | ≤ 0.25
28 | LSWM | 2.98
29 | LWMM | ≤ 0.25
30 | LNMM | 1.77
31 | NNMM | 17.4
32 | FGWM | ≤ 0.25
33 | FGGM | ≤ 0.25
34 | FGMM | 18.1
35 | LSMM | 12.4
36 | NNRM | ≤ 0.25
37 | DRPI | ≤ 0.25
38 | ETGL | ≤ 0.25
39 | YNMN | ≤ 0.25
40 | ICFY | ≤ 0.25
41 | DNHD | ≤ 0.25
42 | PFKT | ≤ 0.25
43 | QPNP | ≤ 0.25
44 | PFSV | ≤ 0.25
45 | NIRV | ≤ 0.25
46 | ALCQ | 13.8
47 | LLCQ | ≤ 0.25
48 | ALQP | ≤ 0.25
49 | ALCI | 9.33
50 | ALVE | ≤ 0.25
51 | ALCE | 16.1
52 | FDQC | ≤ 0.25

Row | Variant | enrichment ratio
53 | HRRK | ≤ 0.25
54 | GSPQ | ≤ 0.25
55 | QQFG | 20.2
56 | QRFG | ≤ 0.25
57 | QKFG | ≤ 0.25
58 | WQFG | ≤ 0.25
59 | QEFG | 30.8
60 | QQFA | ≤ 0.25
61 | YSKV | ≤ 0.25
62 | PITH | ≤ 0.25
63 | YICL | 3.21
64 | ADAL | ≤ 0.25
65 | AEVT | 15.3
66 | AEYT | 2.16
67 | AEEV | 2.19
68 | AEYV | ≤ 0.25
69 | AEAL | 18.2
70 | AENT | 10.7
71 | AEFT | 6.27
72 | AELT | 6.58
73 | AAAL | 4.97
74 | AEAT | 47.1
75 | AEAV | 15.8
76 | FMVL | ≤ 0.25
77 | SFSW | ≤ 0.25
78 | TSQR | ≤ 0.25
